# Bioassay records: PubChem BioAssay, Broad Institute
# In the library only some 3.1% were active in any assay of this set; here they are far more common.
# RAD52 anneal inh = blocks human RAD52 DNA annealing; AID 651710; P43351; 360,000 tested, 0.46% active; recombinant RAD52 DNA annealing, FRET fluorescence; inhibition, % at 18.7 µM;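 active = every replicate showing at least 50% inhibition; inconclusive = mean inhibition at least 50% but not in every replicate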
# RAD54 branch = inhibitors of human RAD54 branch migration | Q92698 | RAD54 Holliday junction branch migration, FAM/BHQ fluorescence | inhibition, % at 10.4 µM | 360,000 tested, 0.14% active | AID 602329;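 active = mean normalized replicate activity at least 40 and at least half of replicates scoring 40 or more; inconclusive = only one of the two criteria met; inactive = mean below 40 and under half of replicates reaching 40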;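 also: 0% = median of neutral control wells and 100% = median of positive control wells; inhibitors cause a drop in the FAM fluorescence signal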
# dFosB act = mouse delta FosB homodimer activation | P13346 | purified delta FosB, TAMRA-CDK5 oligo fluorescence polarization; percent of positive-control signal above neutral wells | activation, % at 25 µM | 340,000 tested, 0.99% active | AID 493131;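 active = mean activation above about 17%, with every replicate also reaching it, limit read from the data, passing the limit was not always enough; inconclusive = only one of the two conditions met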
# DENV2 CPE = protects cells from dengue virus 2 cytopathic effect | DENV2-infected cells, cytopathic effect rescue, plate reader | CPE inhibition, % at 9.99 µM | 350,000 tested, 1.7% active; in the data active = CPE inhibition above about 20%, passing the limit was not always enough; inconclusive = no clear call, values can overlap the other calls; tested in BHK-21 cells;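 also: 0% = median of neutral control wells and 100% = median of positive control wells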
# MLL AF4-AF9 inh = inhibitors of human MLL-AF4/AF9 interaction; P42568; AlphaScreen, biotin-AF4 peptide binding to FLAG-AF9; inhibition, % at 10 µM; 350,000 tested, 0.47% active;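 active = every replicate reaching a set inhibition limit, whatever the replicate mean, cut at about 25% in these data; inconclusive = mean inhibition reaches that limit but some replicates miss it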;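 also: 0% = plate neutral control median and 100% = total signal loss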
# Target sequence (P42568 whole entry, looked up): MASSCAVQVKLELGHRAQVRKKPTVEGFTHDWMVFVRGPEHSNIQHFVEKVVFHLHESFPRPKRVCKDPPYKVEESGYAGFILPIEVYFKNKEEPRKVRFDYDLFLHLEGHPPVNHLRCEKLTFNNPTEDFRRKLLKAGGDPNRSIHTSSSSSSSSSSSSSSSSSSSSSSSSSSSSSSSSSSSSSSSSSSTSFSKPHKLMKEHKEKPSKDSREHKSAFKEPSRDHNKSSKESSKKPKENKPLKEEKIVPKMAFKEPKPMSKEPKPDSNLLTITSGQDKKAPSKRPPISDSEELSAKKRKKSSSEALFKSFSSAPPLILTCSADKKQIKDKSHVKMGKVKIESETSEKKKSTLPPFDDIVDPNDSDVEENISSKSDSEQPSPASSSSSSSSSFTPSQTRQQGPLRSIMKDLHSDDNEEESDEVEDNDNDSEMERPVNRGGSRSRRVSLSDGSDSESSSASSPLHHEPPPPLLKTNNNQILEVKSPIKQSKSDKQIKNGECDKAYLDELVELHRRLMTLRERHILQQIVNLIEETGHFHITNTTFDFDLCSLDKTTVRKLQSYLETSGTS
# INS-1E GSIS act = GLuc luminescence reporter in INS-1E cells, primary screen for activators of glucose-dependent secretion of insulin; 370,000 tested, 0.61% active; activation, % at 16.6 µM; INS-1E GLuc reporter insulin secretion, 2-3 h; AID 743287;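 active = lowest replicate activation of at least 40%, so every replicate reaches that level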;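 also: 0% = median of neutral control wells and 100% = median of IBMX positive control wells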
# An asterisk follows results filed as active; i = inactive; ? = inconclusive; . = no result given; ! = not confirmed by another sample.
SMILES,RAD52 anneal inh,RAD54 branch,dFosB act,DENV2 CPE,MLL AF4-AF9 inh,INS-1E GSIS act
O=C(Cc1ccccn1)N1CC2(C1)[C@@H](c1ccccc1)[C@@H](CO)N2Cc1ccccn1,-124,.,.,-5,2,0
O=C(Cc1ccccc1)N1CC2(C1)[C@H](c1ccccc1)[C@@H](CO)N2Cc1cccc(Cl)c1,-18,.,.,-7,3,-15
CCN1[C@@H]2Cn3c(ccc(-c4cccc(OC)c4)c3=O)[C@H]1[C@@H](C(=O)OC)[C@@H]2CO,0,9,.,10,-1,7
CCN1/C(=C\C=C\C2=[N+](CC)c3ccccc3C2(C)C)C(C)(C)c2ccccc21,.,i,52*,.,.,.
COC(=O)C1=C(c2ccccc2OCc2ccccc2)C[C@@H]2CC[C@H]1N2C(=O)NCc1ccc(Cl)cc1,-3,2,-8,58*,-1,-29
CCOc1cc2c(cc1OCC)-n1cccc1C(c1ccc(C)cc1C)NC2 (stereo unspecified),-9,3,15,0,26*,-60
Clc1ccc([C@H]2CC3CCC2N3)cn1 (stereo partly specified),11,.,.,49*!,.,-17
CC[n+]1c(-c2ccccc2)c2cc(N)ccc2c2ccc(N)cc21,-50,.,8,0,30*,-38
C[C@@H]1CN([C@@H](C)CO)C(=O)CCCn2nncc2CO[C@H]1CN(C)C(=O)Oc1ccc2ccccc2c1,-16,12,.,50*!,2,-4
COC(=O)C1=C(c2ccc(-c3ccccc3)c(F)c2)C[C@@H]2CC[C@H]1N2C(=O)NCCc1ccccc1,-6,4,-14,30*,-21,-12
CCc1cc(OC)c(CCN)cc1OC,-6,.,.,6,.,16
Cc1cc(/C=C2\C(=O)NC(=O)N(Cc3ccccc3)C2=O)c(C)n1C1CC1,-44,.,43*,-4,4,-2
Fc1ccc(CN2CC3NC(C2)C3c2ccc(Br)cc2)cc1 (stereo unspecified),.,.,.,.,.,10
O=C(Cc1ccccc1)N1CCCCN2[C@H](CO)[C@@H](c3ccc(-c4ccccc4)cc3)[C@@H]2C1,-7,-4,.,0,.,-8
CC(C)NC(=O)N1CC2C(c3ccccc3)C(C1)N2C (stereo unspecified),.,.,.,.,.,16
C=C(Cl)CSC(=S)N(CC)CC,-15,-4,3,32*,.,17
Cc1ccc(NC(=O)CN2C(=O)CN=C(c3ccccc3)c3cc(Cl)ccc32)cc1,0,4,-6,2,9,-21
O=C(Cc1cccnc1)N1CCCCN2[C@@H](CO)[C@@H](c3ccc(C#CC4CCCC4)cc3)[C@@H]2C1,6,-5,.,32*,3,-18
O=C1CC[C@@]2(O)[C@H]3Cc4ccc(O)c5c4[C@@]2(CCN3CC2CC2)C1O5 (stereo partly specified),-13,.,.,28*!,.,9
Cc1nc2ccccc2c(=O)n1-c1ccc(Cl)c(Cl)c1,3,-4,3,-7,2,40*
COc1ccc(-c2ccc([C@H]3[C@@H](CO)N4CCCCN(C(=O)Cc5ccncc5)C[C@H]34)cc2)cc1,21,-7,.,?,1,17
COC(=O)C[C@H]1CC[C@H]2NC[C@H](O)COC[C@@H]2O1,-6,-9,.,-3,-1,11
CCOc1cc2c(cc1OCC)-n1cccc1C(c1cccc(F)c1)NC2 (stereo unspecified),-7,4,-5,-3,26*,-44
CCn1c(O)c(C=Nc2ccc(N3CCOCC3)c(Br)c2)c(=O)n(CC)c1=S,.,-13,24*,.,.,.
Oc1ccc2c3c1O[C@H]1[C@@H](O)CC[C@@]4(O)[C@@H](C2)N(CC2CCC2)CC[C@]314,-12,2,6,?,-4,.
SMILES,RAD52 anneal inh,RAD54 branch,dFosB act,DENV2 CPE,MLL AF4-AF9 inh,INS-1E GSIS act
COc1ccc(-c2ccc3n(c2=O)C[C@@H]2[C@@H](CO)[C@H](C(=O)O)[C@H]3N2C(=O)c2ccccc2F)cc1,6,7,.,2,0,7
C/C=C/c1ccc(C2[C@@H]3CN(Cc4cccnc4)C[C@H]2N3)cc1 (stereo partly specified),58*,.,.,10,14,-6
O=C(Cc1ccccc1)N1CCCCN2[C@H](C1)[C@H](c1ccc(C#Cc3ccccc3)cc1)[C@@H]2CO,-8,-8,.,-15,-3,24
CC(=O)N1[C@@H]2c3ccc(-c4cccc(C(=O)N(C)C)c4)c(=O)n3C[C@H]1[C@H](CO)[C@H]2C(=O)O,3,.,.,-4,-5,2
CN(C)c1ccc(NC(=O)CN2C(=O)CN=C(c3ccccc3)c3cc(Cl)ccc32)cc1,1,8,8,-7,27*,.
N#Cc1cccc(-c2ccc([C@H]3[C@@H](CO)N4CCCCN(C(=O)Cc5cccnc5)C[C@H]34)cc2)c1,-22,11,.,38*,-4,9
CCOC(=O)c1cccc(C2=C(CNC(C)=O)[C@H]3CC[C@@H](C2)N3Cc2ccccc2)c1,-5,4,.,32*,-2,0
CCCCn1c(O)c(/C=C2/C=CC=N2)c(=O)[nH]c1=O,-17,6,0,-2,6,56*
C=CCN1[C@@H]2CN(C(=O)NC(C)C)C[C@H]1C2c1ccc(Br)cc1 (stereo partly specified),.,.,.,.,.,0
COC(=O)[C@@H]1[C@@H](CO)[C@@H]2Cn3c(ccc(-c4cccc(OC)c4)c3=O)[C@H]1N2C(=O)c1ccccc1F,-4,-2,.,1,2,16
O=C(c1cccc2ccccc12)C1CCCN(Cc2ccon2)C1 (stereo unspecified),-11,-3,2,2,-5,40*
CC=Cc1ccc2n(c1=O)C[C@H]1[C@H](CO)[C@@H](C(=O)OC)[C@@H]2N1S(=O)(=O)c1ccccc1C (mixture of isomers),53*,5,.,-4,1,2
C=CCN1[C@@H]2CN(S(C)(=O)=O)C[C@H]1C2c1ccccc1 (stereo partly specified),.,.,.,.,.,1
Cc1sc2ccccc2c1CC1=NCCN1,12,8,-5,-1,?,-2
COc1ccc(C#Cc2ccc([C@H]3[C@@H](CO)N4CCCCN(C(=O)Cc5ccncc5)C[C@@H]34)cc2)cc1,-73,-20,.,-4,-2,21
COc1cc(OC)c(OC)cc1/C=C1/C(=O)NC(=O)N(Cc2ccccc2)C1=O,-41,-9,-13,5,.,9
CCN(CC)c1ccc(N=Cc2c(O)n(Cc3ccccc3)c(=O)[nH]c2=O)cc1,.,9,-6,.,.,41*
